Here are results for nine compounds from article PMC5540273 (PLoS ONE, 2017).

Test systems include VRK2; WEE1; WEE2; WNK1; WNK2; WNK3; WNK4; ZAK; ZAP70; p38-delta.
What all share (details): concentration: 1 μM, replicates: in singlicate; n = 1
In the next assay the test system is T1, VEGFR2.
T1 construct: gene KDR

Another assay has as its system T2, VPS34.
T2 construct: gene PIK3C3

In a further assay the test system is T3, YANK1.
T3 construct: gene STK32A

Another assay has as its system T4, YANK2.
T4 construct: gene STK32B

The test system of the next assay is T5, YANK3.
T5 construct: gene STK32C

Another assay has as its system T6, YES.
T6 construct: gene YES1

In the next assay the test system is T7, YSK1.
T7 construct: gene STK25

The subject of a further assay is T8, YSK4.
T8 construct: gene MAP3K19

The subject of the next assay is T9, p38-alpha.
T9 construct: gene MAPK14

The next assay relates to T10, p38-beta.
T10 construct: gene MAPK11
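Further: KINOMEscan kinase panel screen.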

For the compound `COC(=O)C(Cc1ccccc1)NC(=O)NC1CCN(c2ccnc(Nc3ccc(F)cc3)n2)C1` (stereo not drawn) [GSK1379714], the “%Inh” value with VEGFR2 is reported as 7%; in the assay with VPS34, 3%; in the assay on VRK2, 38%; in the assay with WEE1, 0%; with WEE2 it was 13%; with WNK1 it was 3%. The “%Inh” value in the assay with WNK2 came out at 46%; with WNK3, 38%; in the assay with WNK4, 45%; with YANK1, 0%; with YANK2, 0%; with YANK3 it was 7%. The “%Inh” value with YES is given as 0%; in the assay on YSK1, 0%; with YSK4, 82%; with ZAK it was 5%; in the assay with ZAP70, 7%; in the assay on p38-alpha, 0%. Besides, the “%Inh” value in the assay on p38-beta and in the assay with p38-delta was 0% throughout.

Take `Cc1cccc2c(-c3ccncn3)c(-c3ccc(F)cc3)nn12` [GW515532]: the “%Inh” value in the assay on VEGFR2 came to 5%; in the assay with VPS34 it was 30%; in the assay on VRK2, 0%; in the assay with WEE1, 0%; with WEE2, 0%; in the assay with WNK1 it was 16%. Besides, the “%Inh” value in the assay with WNK2 was 0%; with WNK3, 22%; in the assay with WNK4, 0%; in the assay on YANK1 it was 26%; in the assay with YANK2, 41%; with YANK3, 18%. In addition, the “%Inh” value in the assay on YES is 0%; with YSK1, 8%; with YSK4, 16%; in the assay with ZAK, 9%; in the assay on ZAP70, 20%; with p38-alpha, 91.6%. Moreover, the “%Inh” value in the assay on p38-beta was determined as 1%; in the assay on p38-delta, 15%.

For `COC(=O)c1cccc(NC(=O)NC2CCN(c3ccnc(Nc4ccc(OC)cc4)n3)C2)c1` (stereo not drawn) [GSK1379746], the “%Inh” value in the assay on VEGFR2 is 0%; in the assay on VPS34 it was 0%; in the assay with VRK2, 0%; with WEE1, 7%; in the assay on WEE2 it was 0%; with WNK1, 11%. Besides, the “%Inh” value was 4% in the assay on WNK2; 51% in the assay on WNK3; 46% with WNK4; 0% with YANK1; 0% in the assay with YANK2; 8% in the assay with YANK3. Further, the “%Inh” value with YES worked out at 13%; in the assay with YSK1 it was 0%; in the assay on YSK4 it was 22%; in the assay on ZAK, 0%; in the assay with ZAP70, 0%; in the assay with p38-alpha, 3%. Besides, the “%Inh” value in the assay with p38-beta amounted to 0%; in the assay with p38-delta, 6%.

For `CCc1ccc(-c2ccc3c(c2)-c2n[nH]cc2S(=O)(=O)N3C)cc1`, the “%Inh” value stood at 0% with VEGFR2; 4% with VPS34; 0% in the assay on VRK2; 14% in the assay on WEE1; 0% in the assay with WEE2; 23% in the assay with WNK1. The “%Inh” value in the assay with WNK2 worked out at 2%; in the assay on WNK3, 3%; with WNK4 it was 0%; in the assay with YANK1 it was 0%; with YANK2, 0%; with YANK3, 0%. For the same compound, the “%Inh” value with YES is 0%; with YSK1 it was 0%; in the assay with YSK4 it was 0%; in the assay with ZAK it was 5%; in the assay on ZAP70, 3%; in the assay on p38-alpha it was 0%. The “%Inh” value in the assay with p38-beta and in the assay on p38-delta was 0% each time.

Regarding `Cn1cnc2c(N)ncnc21` [SKF-97623], the “%Inh” value in the assay on VEGFR2 turned out to be 100%; in the assay on VPS34, 0%; with VRK2, 96.8%; with WEE1, 0%; with WEE2, 29%; in the assay with WNK1, 0%. Besides, the “%Inh” value is reported as 8% in the assay with WNK2; 0% with WNK3; 0% with WNK4; 0% with YANK1; 0% with YANK2; 0% in the assay on YANK3. Further, the “%Inh” value in the assay on YES came to 0%; in the assay on YSK1, 0%; in the assay with YSK4, 0%; in the assay on ZAK, 0%; with ZAP70, 12%; in the assay with p38-alpha, 0%. In addition, the “%Inh” value with p38-beta is recorded as 0%; in the assay on p38-delta, 4%.

Turning to `O=C(Nc1n[nH]c2nc(-c3cccs3)c(Br)cc12)C1CCCC1` [SB-743341], the “%Inh” value is 28% in the assay on VEGFR2; 0% with VPS34; 0% with VRK2; 0% in the assay on WEE1; 22% in the assay on WEE2; 0% with WNK1. The “%Inh” value in the assay on WNK2 is 5%; in the assay on WNK3 it was 0%; in the assay with WNK4, 3%; in the assay on YANK1 it was 24%; with YANK2, 15%; in the assay on YANK3, 65%. For the same compound, the “%Inh” value in the assay with YES is 0%; in the assay with YSK1, 0%; in the assay with YSK4, 0%; in the assay on ZAK it was 19%; in the assay on ZAP70, 0%; in the assay on p38-alpha, 13%. Further, the “%Inh” value in the assay with p38-beta and in the assay with p38-delta was 24% throughout.

For `CC(=O)c1c(C)c2cnc(Nc3ccc(N4CCNCC4)cn3)nc2n(C2CCCC2)c1=O`, the “%Inh” value with VEGFR2 is recorded as 6%; in the assay on VPS34, 0%; in the assay with VRK2, 0%; with WEE1 it was 0%; in the assay on WEE2, 0%; with WNK1, 0%. Also, the “%Inh” value in the assay with WNK2 was 0%; with WNK3 it was 0%; in the assay on WNK4, 0%; in the assay with YANK1, 16%; in the assay with YANK2, 0%; with YANK3, 0%. The “%Inh” value in the assay with YES came to 6%; in the assay on YSK1, 0%; in the assay with YSK4, 10%; with ZAK it was 0%; in the assay with ZAP70, 0%; in the assay on p38-alpha it was 0%. In addition, the “%Inh” value is reported as 0% with p38-beta and 22% in the assay on p38-delta.

For the compound `COC(=O)c1cccc(NC(=O)NC2CCN(c3ccnc(Nc4ccc(F)cc4)n3)C2)c1` (stereo not drawn) [GSK1379725], the “%Inh” value in the assay on VEGFR2 stood at 0%; with VPS34, 0%; in the assay with VRK2, 0%; in the assay with WEE1, 16%; in the assay with WEE2 it was 5%; in the assay with WNK1 it was 0%. Besides, the “%Inh” value with WNK2 is given as 18%; in the assay on WNK3, 27%; in the assay on WNK4, 0%; in the assay on YANK1, 0%; in the assay with YANK2, 0%; in the assay with YANK3 it was 0%. Moreover, the “%Inh” value came out at 8% in the assay on YES; 0% in the assay on YSK1; 8% in the assay with YSK4; 2% with ZAK; 0% with ZAP70; 0% with p38-alpha. Also, the “%Inh” value in the assay with p38-beta is listed as 0%; in the assay with p38-delta, 51%.

On to `COc1cc2ncnc(Nc3cccc(Br)c3)c2cc1OC.Cl` [GI230329], for which the “%Inh” value with VEGFR2 worked out at 0%; with VPS34, 41%; in the assay on VRK2, 24%; with WEE1, 2%; with WEE2, 6%; in the assay on WNK1, 0%. Moreover, the “%Inh” value in the assay with WNK2 stood at 0%; with WNK3, 41%; in the assay with WNK4, 16%; with YANK1 it was 56%; in the assay on YANK2, 0%; in the assay on YANK3, 13%. Also, the “%Inh” value in the assay with YES worked out at 3%; in the assay on YSK1, 4%; in the assay with YSK4, 63%; in the assay with ZAK, 12%; with ZAP70 it was 0%; in the assay on p38-alpha it was 47%. Besides, the “%Inh” value stood at 0% in the assay on p38-beta and 46% in the assay on p38-delta.
